Test results taken from PubChem BioAssay.
A number with no mark means an inactive call. For some of these results: Results with a measured potency or affinity are listed apart. Active and inactive are the calls of the source. Unless noted, how the calls were made is not given here.

Legend:
[1] = antimalarial activity against Dd2 strain (AID 2302;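 active means growth inhibition above 50% at the single 2 µM test dose, taken to imply half-maximal potency below 2 µM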;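 further: 0% = DMSO untreated growth and 100% = chloroquine plus artemisinin killed control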); settings: P. falciparum Dd2 in RBCs, LDH growth readout, 72 h; at 2 µM; stronger effect = higher value
[2] = human hepatoma cell viability loss – ATP luminescence, cytotoxicity control for P. falciparum antimalarial project, primary screen (AID 2303;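 active means inhibition above 50%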;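 further: 0% = DMSO wells and 100% = digitonin-killed cells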); settings: HepG2 viability, 24-48 h, at 10 µM, stronger effect = higher value
[3] = target: L-lactate dehydrogenase (Plasmodium falciparum (isolate CDC / Honduras)) (UniProt Q27743); test: PfLDH activity inhibition – cell lysate, 3D7 strain, counter-screen for P. falciparum growth inhibition project (AID 2304);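 further: 0% = vehicle and 100% = reference inhibitor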; settings: P. falciparum 3D7 crude extract, LDH APAD/NBT absorbance; at 2 µM; stronger effect = higher value
[4] = inhibition of 3D7 malaria parasite growth – strain 3D7 (AID 2306);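 further: 0% = DMSO wells and 100% = chloroquine plus artemisinin control wells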; settings: P. falciparum 3D7 erythrocytic growth, LDH absorbance, 72 h; at 2 µM; stronger effect = higher value
[5] = target: Calcium-dependent protein kinase 1 (Plasmodium falciparum (isolate 3D7)) (UniProt P62344); test: PfCDPK1 kinase inhibitors, biochemical, TCAMS library (AID 1159585; cut-off not given, nearly all actives have IC50 up to about 0.98 µM;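 further: inhibitors leave more ATP so luminescence rises with inhibition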); settings: recombinant PfCDPK1, Kinase-Glo ATP depletion luminescence
[6] = target: Plasmodium falciparum protein kinase 6 (PK6, PF3D7_1337100) (UniProt Q8IDW1); test: PfPK6 kinase inhibitors, biochemical, TCAMS library (AID 1159586); settings: recombinant PfPK6, Kinase-Glo ATP depletion luminescence
[7] = target: Protein kinase 7 (PK7), Plasmodium falciparum 3D7 (PF3D7_0213400) (UniProt Q7YTF7); test: inhibition of Plasmodium PK7 catalytic activity – biochemical, TCAMS antimalarial set, Kinase-Glo luminescence (AID 1159587); settings: recombinant PfPK7, Kinase-Glo ATP depletion luminescence
[8] = target: Calcium-dependent protein kinase 4 (Plasmodium falciparum (isolate 3D7)) (UniProt Q8IBS5); test: PfCDPK4 kinase inhibitors, biochemical, TCAMS library (AID 1159588; cut-off not given, nearly all actives have IC50 up to about 0.91 µM); settings: recombinant PfCDPK4, Kinase-Glo ATP depletion luminescence
Chain of Calcium-dependent protein kinase 4 (Plasmodium falciparum (isolate 3D7)) (Q8IBS5 whole entry, looked up): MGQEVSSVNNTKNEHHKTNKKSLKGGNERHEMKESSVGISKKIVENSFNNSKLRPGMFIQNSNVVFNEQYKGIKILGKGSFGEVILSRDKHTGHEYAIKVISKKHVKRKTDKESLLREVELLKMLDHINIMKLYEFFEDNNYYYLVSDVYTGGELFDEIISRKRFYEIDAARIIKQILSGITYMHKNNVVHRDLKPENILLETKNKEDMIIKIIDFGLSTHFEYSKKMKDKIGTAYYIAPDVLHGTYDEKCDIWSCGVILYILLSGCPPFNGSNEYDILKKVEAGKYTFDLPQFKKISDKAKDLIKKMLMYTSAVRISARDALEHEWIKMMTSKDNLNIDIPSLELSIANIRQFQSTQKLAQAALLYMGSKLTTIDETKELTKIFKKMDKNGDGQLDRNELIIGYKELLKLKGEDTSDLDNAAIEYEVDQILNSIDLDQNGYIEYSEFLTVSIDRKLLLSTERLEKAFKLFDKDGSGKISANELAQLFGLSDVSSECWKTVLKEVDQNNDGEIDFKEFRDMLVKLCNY

Chain of Protein kinase 7 (PK7), Plasmodium falciparum 3D7 (PF3D7_0213400) (Q7YTF7 1-343): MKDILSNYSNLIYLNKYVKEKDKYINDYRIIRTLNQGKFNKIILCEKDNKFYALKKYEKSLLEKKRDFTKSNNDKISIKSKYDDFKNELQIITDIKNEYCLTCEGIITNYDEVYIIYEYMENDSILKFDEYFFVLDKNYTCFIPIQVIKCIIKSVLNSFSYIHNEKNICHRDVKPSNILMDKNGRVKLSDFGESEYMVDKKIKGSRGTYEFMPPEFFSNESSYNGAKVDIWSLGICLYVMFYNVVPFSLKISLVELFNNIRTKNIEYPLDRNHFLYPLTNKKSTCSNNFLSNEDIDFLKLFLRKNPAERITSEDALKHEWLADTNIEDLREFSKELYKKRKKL
Chain of Calcium-dependent protein kinase 1 (Plasmodium falciparum (isolate 3D7)) (P62344 whole entry, looked up): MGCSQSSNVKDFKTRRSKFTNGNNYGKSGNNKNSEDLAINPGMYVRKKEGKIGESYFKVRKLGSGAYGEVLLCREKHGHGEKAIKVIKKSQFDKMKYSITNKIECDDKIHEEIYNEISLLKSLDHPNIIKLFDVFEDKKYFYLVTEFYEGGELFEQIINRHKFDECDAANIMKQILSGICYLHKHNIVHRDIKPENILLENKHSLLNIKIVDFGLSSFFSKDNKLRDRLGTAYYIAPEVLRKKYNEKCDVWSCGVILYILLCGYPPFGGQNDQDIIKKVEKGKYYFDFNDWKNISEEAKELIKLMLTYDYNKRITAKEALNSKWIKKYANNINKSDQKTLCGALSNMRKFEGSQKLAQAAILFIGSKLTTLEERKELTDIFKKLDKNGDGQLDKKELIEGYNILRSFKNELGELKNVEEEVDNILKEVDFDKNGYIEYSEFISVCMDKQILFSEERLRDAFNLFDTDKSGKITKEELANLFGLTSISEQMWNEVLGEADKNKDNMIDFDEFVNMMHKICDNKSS
Chain of L-lactate dehydrogenase (Plasmodium falciparum (isolate CDC / Honduras)) (Q27743 whole entry, looked up): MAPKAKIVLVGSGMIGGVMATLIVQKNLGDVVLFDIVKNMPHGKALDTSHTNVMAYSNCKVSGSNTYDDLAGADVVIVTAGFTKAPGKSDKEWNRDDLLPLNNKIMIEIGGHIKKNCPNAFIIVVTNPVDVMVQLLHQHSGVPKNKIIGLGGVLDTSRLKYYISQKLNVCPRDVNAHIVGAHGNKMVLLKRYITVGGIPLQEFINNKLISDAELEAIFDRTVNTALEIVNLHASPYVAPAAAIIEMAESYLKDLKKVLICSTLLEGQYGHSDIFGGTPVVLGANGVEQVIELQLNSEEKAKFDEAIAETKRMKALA
Chain of Plasmodium falciparum protein kinase 6 (PK6, PF3D7_1337100) (Q8IDW1 1-305): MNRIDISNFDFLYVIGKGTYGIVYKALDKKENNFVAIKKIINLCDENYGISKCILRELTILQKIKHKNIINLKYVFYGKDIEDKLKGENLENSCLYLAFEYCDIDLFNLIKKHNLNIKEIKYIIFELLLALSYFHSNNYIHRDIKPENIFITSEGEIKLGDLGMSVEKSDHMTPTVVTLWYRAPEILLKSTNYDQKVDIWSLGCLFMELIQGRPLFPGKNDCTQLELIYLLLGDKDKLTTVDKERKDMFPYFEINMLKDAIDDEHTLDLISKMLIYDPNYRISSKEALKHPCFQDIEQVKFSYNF

Compound	growth inhibition [1]	inhibition [2]	inhibition [3]	growth inhibition [4]	outcome [5]	outcome [6]	outcome [7]	outcome [8]
CCCc1cc(OC)c(C[C@@H]2c3cc(O)c(Cl)cc3CCN2C)cc1OC	98% (active)	3%	8%	98% (active)	inactive	inactive	inactive	inactive
CCCCn1c(N)c(N(Cc2ccco2)C(=O)C=Cc2cc(OC)c3c(c2)OCCO3)c(=O)[nH]c1=O	94% (active)	4%	2%	85% (active)	inactive	inactive	inactive	inactive
CN(CC(=O)Nc1ccc(F)cc1)C(=O)c1ccc(-c2ccc(F)cc2)o1	84% (active)	3%	-2%	89% (active)	inactive	inactive	inactive	inactive
Cc1cc(N)c2cc(NC(=O)/C=C/c3ccc([N+](=O)[O-])cc3)ccc2n1	80% (active)	76% (active)	-2%	100% (active)	inactive	inactive	inactive	inactive
COc1cc(Nc2ccnc3cc(-c4ccncc4)ccc23)cc(OC)c1OC	39%	9%	0%	89% (active)	inactive	inactive	inactive	inactive
O=C(Cc1ccc(NC(=O)c2ccc(O)c(-c3ccc(Cl)c(Cl)c3)c2)cc1)NCCN1CCCCC1	63% (active)	12%	-4%	95% (active)	inactive	inactive	inactive	inactive
O=C(CCn1c2ccccc2c2ccccc21)NN=Cc1ccco1	-3%	6%	-3%	96% (active)	inactive	inactive	inactive	inactive
O=C(NCCN1CCCC1)N1CCCN(c2ncnc3cc(-c4ccc(Cl)cc4)sc23)CC1	32%	13%	6%	96% (active)	inactive	inactive	inactive	inactive
CCOc1cc(O)c(-c2nc(N)ncc2-c2ccc3c(c2)OCCO3)cc1CC	68% (active)	-5%	-1%	99% (active)	inactive	inactive	inactive	inactive
COc1cccc(Nc2nc(C)cc(NC3CCCC3)n2)c1	79% (active)	41%	1%	101% (active)	inactive	inactive	inactive	inactive
COc1ccc2nccc([C@@H](O)CN3CCC(NCCOc4ccccc4C(F)(F)F)CC3)c2c1	95% (active)	2%	-5%	98% (active)	inactive	inactive	inactive	inactive
O=C(Nc1cc(C(F)(F)F)cc(C(F)(F)F)c1)NC(CCCN1CCC2(CC1)OCc1ccccc12)c1ccc(Cl)c(Cl)c1 (stereo not given)	87% (active)	26%	2%	94% (active)	inactive	inactive	inactive	inactive
O=C(CC(=O)C(F)(F)F)c1ccc2c(c1)OCO2	0%	44%	0%	96% (active)	inactive	inactive	inactive	inactive
Cc1cc(NC2CCN(CC3CCCCC3)C2)nc(Nc2ccc(Br)cc2)n1 (stereo not given)	83% (active)	22%	-1%	101% (active)	inactive	inactive	inactive	inactive
Oc1cccc(Nc2nc(NCC3CCCO3)c3ccccc3n2)c1 (stereo not given)	87% (active)	-9%	-1%	100% (active)	inactive	inactive	inactive	inactive
C[C@H](NC(=O)c1c(CN2CCN(C(=O)C(C)(C)C)CC2)c(-c2cccs2)nc2ccccc12)C1CCCCC1	62% (active)	2%	3%	89% (active)	inactive	inactive	inactive	inactive
COc1ccc(-c2nc(NC(=O)Cc3cccc(OC)c3)sc2C)cc1	77% (active)	1%	-3%	101% (active)	inactive	inactive	inactive	inactive
COc1ccc(OC)c(NC(=O)CSc2nc(-c3ccccc3Cl)ns2)c1	32%	-8%	-1%	95% (active)	inactive	inactive	inactive	inactive
CC(C)(C)c1nn(-c2ccc(Cl)cc2)c2[nH]c(=O)c(CNC3CCCC3)cc12	99% (active)	-2%	1%	99% (active)	inactive	inactive	inactive	inactive
NC(N)=NC(=O)Nc1cc(Br)c(Br)c(Br)c1	89% (active)	0%	1%	101% (active)	inactive	inactive	inactive	inactive
